# In the antibiotic and cytotoxicity screens of Wong et al. (2023):
# In all, about 39,000 compounds went through this assay and about 3,300 (8.5%) were called active. The sample as a whole holds a higher share of actives than the screen did.
# System: HepG2
# Test: cytotoxicity call (relative viability < 0.9)
# Details: 10 µM
row,SMILES,cytotoxicity call
1,C[C@H](CO)N1C[C@H](C)[C@@H](CN(C)S(=O)(=O)c2cccs2)Oc2ccc(NC(=O)C3CC3)cc2CC1=O,inactive
2,C[C@H]1CN([C@@H](C)CO)C(=O)c2cccc(NS(=O)(=O)c3ccccc3)c2O[C@@H]1CN(C)Cc1ccc(-c2ccccc2)cc1,inactive
3,S=C(NCCCc1cnc[nH]1)NCCCN(Cc1ccc(Cl)c(Cl)c1)c1ccc(Br)cn1,active
4,O=C(C[C@H]1CC[C@@H]2[C@H](COC[C@H](O)CN2S(=O)(=O)c2cccc(Cl)c2)O1)NC1Cc2ccccc2C1,inactive
5,C[C@H]1CN([C@@H](C)CO)C(=O)c2ccccc2-c2ccccc2CO[C@H]1CN(C)C(=O)Nc1cccc(C(F)(F)F)c1,inactive
6,C[C@@H]1CN([C@@H](C)CO)S(=O)(=O)c2ccc(C#Cc3cccnc3)cc2O[C@H]1CN(C)C(=O)Nc1ccc2c(c1)OCO2,inactive
7,C[C@@H]1CN([C@@H](C)CO)C(=O)c2cccc(NC(=O)C3CCCCC3)c2O[C@H]1CN(C)Cc1ccc(Oc2ccccc2)cc1,inactive
8,C[C@H]1CN([C@@H](C)CO)S(=O)(=O)c2ccc(C#Cc3ccc(F)cc3)cc2O[C@@H]1CN(C)C(=O)CN(C)C,inactive
9,OC1(c2ccc(Cl)c(C(F)(F)F)c2)CCN(CCCC(c2ccc(F)cc2)c2ccc(F)cc2)CC1 [listing 1 of 2 here],active
10,Nc1nc(F)nc2c1ncn2[C@@H]1O[C@H](COP(=O)(O)O)[C@@H](O)[C@@H]1O,inactive
11,O=C(C[C@@H]1C=C[C@H](NC(=O)C2CC2)[C@H](CO)O1)NCCCN1CCOCC1,inactive
12,CC(C)NC(=O)Nc1ccc2c(c1)CC(=O)N([C@@H](C)CO)C[C@@H](C)[C@@H](CN(C)Cc1ccc(-c3ccccc3)cc1)O2,inactive
13,CN1CCN(C(=O)C[C@@H]2C=C[C@@H](NC(=O)Nc3ccccc3F)[C@@H](CO)O2)CC1,inactive
14,COc1ccc([C@H]([C@@H](O)Cc2ccccc2)N(CC#C[C@@H](O[Si](c2ccccc2)(c2ccccc2)C(C)(C)C)c2ccccc2)[C@@H](Cc2ccccc2)C(OC)OC)cc1,inactive
15,O=C(C1CCC1)N1CCOCC1,inactive
16,Cn1ccnc1CN1CC[C@]2(COCCN(S(C)(=O)=O)C2)C1,inactive
17,COc1ccccc1C#Cc1ccc2c(c1)O[C@H](CN(C)Cc1ccncc1)[C@@H](C)CN([C@@H](C)CO)S2(=O)=O,active
18,C/C=C/c1ccc2c(c1)O[C@@H](CN(C)C(=O)c1ccc3c(c1)OCO3)[C@H](C)CN([C@H](C)CO)S2(=O)=O,inactive
19,CCS(=O)(=O)Nc1ccc2c(c1)C(=O)N(C)[C@@H]1CC[C@H](CC(=O)N[C@H]3CCN(Cc4ccccc4)C3)O[C@@H]1CO2,inactive
20,O=C(NCCCO)c1cc2ccccc2oc1=O,inactive
21,CN(C)CCCC[C@@H]1NC(=O)[C@H]2C[C@@H](C(=O)NCCCCCNC(=O)CS)[C@@H](c3ccc(O)cc3)N2C1=O,inactive
22,COCC(=O)N1CC[C@]2(CC1)CN([C@H](CO)c1c2c2ccc(cc2n1C)OC)C(=O)CN1CCOCC1,inactive
23,CCN1C(=O)S/C(=C\C(=O)O)C1=O,inactive
24,Cc1noc(C)c1S(=O)(=O)N(C)C[C@@H]1OCCCC[C@H](C)Oc2ccc(NC(=O)Nc3ccccc3)cc2C(=O)N([C@H](C)CO)C[C@H]1C,active

row,SMILES,cytotoxicity call
1,Cc1cc(C)c2[nH]c3ccccc3c2n1,active
2,COc1ccc(CN(C)C[C@H]2OCCCC[C@H](C)Oc3ccc(NC(=O)c4ccccc4)cc3C(=O)N([C@H](C)CO)C[C@H]2C)cc1,inactive
3,O=C(C[C@H]1CC[C@@H]2NC[C@@H](O)COC[C@H]2O1)NCCN1CCCCC1,inactive
4,COc1ccc(-c2cc(=O)c3c(OC)cc(OC)cc3o2)cc1,inactive
5,CC(=O)OC12COC1CC(O)C1(C)C(=O)C(O)C3=C(C)C(OC(=O)C(O)C(NC(=O)OC(C)(C)C)c4ccccc4)CC(O)(C(OC(=O)c4ccccc4)C21)C3(C)C.O.O.O (stereo not given),active
6,Cc1cc(C(=O)Nc2cccc3c2O[C@H](CN(C)C(=O)NC2CCCCC2)[C@@H](C)CN([C@@H](C)CO)C3=O)n(C)n1,inactive
7,CO[C@H]1CN(C)C(=O)c2cc(NC(=O)c3ccc(F)cc3)ccc2OC[C@@H](C)N(C(=O)CN(C)C)C[C@H]1C,inactive
8,C[C@@H]1CCCCO[C@H](CN(C)C(=O)Nc2ccc(F)cc2)[C@@H](C)CN([C@H](C)CO)C(=O)c2cc(NS(=O)(=O)c3ccc(Cl)cc3)ccc2O1,inactive
9,O=C(CN1CCOCC1)NCC[C@H]1CC[C@@H](NS(=O)(=O)c2ccc(Cl)cc2)[C@@H](CO)O1,inactive
10,COC(=O)C1=CO[C@@H](O[C@@H]2O[C@H](CO)[C@@H](O)[C@H](O)[C@H]2O)[C@@H]2[C@@H](C)[C@@H](O)C[C@H]12,inactive
11,COc1ccc(NC(=O)Nc2ccc3c(c2)C(=O)N([C@H](C)CO)C[C@H](C)[C@@H](CN(C)S(=O)(=O)c2ccc(C)cc2)OCCCC[C@@H](C)O3)cc1,inactive
12,Cc1noc(C)c1NC(=O)N(C)C[C@H]1OCCCC[C@@H](C)Oc2ccc(NC(=O)Nc3ccc(C(F)(F)F)cc3)cc2C(=O)N([C@H](C)CO)C[C@@H]1C,inactive
13,C[C@H]1CN([C@@H](C)CO)C(=O)Cc2cc(NC(=O)Nc3ccccc3)ccc2O[C@H]1CN(C)Cc1ccc(Oc2ccccc2)cc1,active
14,COc1ccc(CN(C)C[C@H]2Oc3c(NS(=O)(=O)c4c(C)noc4C)cccc3C(=O)N([C@H](C)CO)C[C@H]2C)cc1,inactive
15,C[C@H](CO)N1C[C@H](C)[C@H](CN(C)Cc2ccc(C(F)(F)F)cc2)Oc2c(NC(=O)CCCCCC(=O)Nc3ccccc3N)cccc2C1=O,inactive
16,FC(F)(F)c1ccccc1-c1ncc(-c2ccccc2)o1,inactive
17,C[C@H](CO)N1C[C@H](C)[C@@H](CN(C)C(=O)Nc2ccc(C(F)(F)F)cc2)Oc2ccc(NC(=O)Cc3cn(C)c4ccccc34)cc2C1=O,inactive
18,OCc1cc(O)c2c(O)c3c(O)cccc3c(O[C@@H]3O[C@H](CO)[C@@H](O)[C@H](O)[C@H]3O)c2c1,active
19,COc1ccc2c3c([nH]c2c1)[C@@H](CO)N(CC1CCCC1)C[C@]13CCN(CC1)C(=O)c1ccc(cc1)F,inactive
20,Cn1cnc([N+](=O)[O-])c1Sc1[nH]cnc2ncnc1-2,active
21,Cc1c[nH]c2ccccc12,inactive
22,C[C@H]1CN([C@@H](C)CO)S(=O)(=O)c2ccc(-c3cccnc3)cc2O[C@H]1CN(C)CC1CCOCC1,inactive
23,C[C@H]1CN([C@@H](C)CO)C(=O)c2cccc(NC(=O)c3cnccn3)c2O[C@@H]1CN(C)S(=O)(=O)c1ccc(Cl)cc1,inactive
24,Cc1ccc(S(=O)(=O)Nc2ccc3c(c2)C(=O)N([C@@H](C)CO)C[C@@H](C)[C@@H](CN(C)Cc2ccccc2)OCCCC[C@H](C)O3)cc1,inactive

row,SMILES,cytotoxicity call
1,NC(=O)[C@@H]1[C@H]2C(=O)O[C@H](c3ccccc3)[C@H](c3ccccc3)N2[C@H](c2ccc(OCCO)cc2)[C@@]12C(=O)Nc1ccc(C#CC3=CCCCC3)cc12,inactive
2,COc1ccc(NC(=O)N(C)C[C@@H]2Oc3c(NC(=O)C4CC4)cccc3C(=O)N([C@@H](C)CO)C[C@H]2C)cc1,inactive
3,C[C@@H]1CCCCO[C@H](CN(C)Cc2ccc(C(=O)O)cc2)[C@H](C)CN([C@@H](C)CO)C(=O)c2cc(NC(=O)Nc3ccccc3)ccc2O1,inactive
4,Cc1ccc(S(=O)(=O)N(C)C[C@@H]2OCCCC[C@H](C)Oc3ccc(NS(=O)(=O)c4ccc(F)cc4)cc3C(=O)N([C@@H](C)CO)C[C@H]2C)cc1,active
5,CCN(CCCc1ccccc1)CCCc1ccccc1.O=C(O)CC(O)(CC(=O)O)C(=O)O,inactive
6,COc1ccc(S(=O)(=O)Nc2ccc3c(c2)C(=O)N([C@H](C)CO)C[C@H](C)[C@@H](CN(C)Cc2ccc(Oc4ccccc4)cc2)O3)cc1,active
7,Nc1oncc1-c1ccc(Cl)cc1,inactive
8,C[C@H]1CN([C@@H](C)CO)C(=O)Cc2cc(NC(=O)c3ccncc3)ccc2O[C@H]1CN(C)Cc1ccncc1,inactive
9,Cc1noc(C)c1NC(=O)Nc1ccc2c(c1)CC(=O)N([C@@H](C)CO)C[C@H](C)[C@@H](CN(C)Cc1ccc(Oc3ccccc3)cc1)O2,inactive
10,C[C@@H]1CN([C@@H](C)CO)C(=O)Cc2cc(NC(=O)Nc3ccc(C(F)(F)F)cc3)ccc2O[C@H]1CN(C)S(=O)(=O)c1ccc(Cl)cc1,inactive
11,C[C@@H]1CCCCO[C@H](CN(C)C(=O)c2ccccc2)[C@H](C)CN([C@@H](C)CO)C(=O)c2cc(NS(=O)(=O)c3ccc(F)cc3)ccc2O1,inactive
12,C[C@@H]1CCCCO[C@@H](CN(C)C(=O)Nc2ccc3c(c2)OCO3)[C@@H](C)CN([C@H](C)CO)C(=O)c2cc(NS(=O)(=O)c3ccc(F)cc3)ccc2O1,inactive
13,COc1ccc(S(=O)(=O)Nc2cccc3c2O[C@H](CN(C)Cc2ccc(Oc4ccccc4)cc2)[C@@H](C)CN([C@@H](C)CO)C3=O)cc1,inactive
14,Cc1ccc(S(=O)(=O)Nc2ccc3c(c2)C(=O)N([C@H](C)CO)C[C@H](C)[C@H](CN(C)C(=O)CCC(F)(F)F)OCCCC[C@@H](C)O3)cc1,inactive
15,COc1cccc(NC(=O)N(C)C[C@H]2Oc3cc(C#CC4(O)CCCC4)ccc3S(=O)(=O)N([C@@H](C)CO)C[C@H]2C)c1,inactive
16,C[C@H]1CCCCO[C@H](CN(C)C(=O)Nc2ccc(F)cc2)[C@@H](C)CN([C@@H](C)CO)C(=O)c2cc(NS(=O)(=O)c3ccccc3)ccc2O1,inactive
17,C[C@H](CO)N1C[C@H](C)[C@@H](CN(C)Cc2ccc(Cl)c(Cl)c2)Oc2ccc(NC(=O)Nc3ccc(C(F)(F)F)cc3)cc2CC1=O,active
18,COc1ccc(S(=O)(=O)Nc2ccc3c(c2)C(=O)N([C@@H](C)CO)C[C@@H](C)[C@@H](CN(C)C(=O)CCC(F)(F)F)OCCCC[C@@H](C)O3)cc1,inactive
19,C[C@@H]1CCCCO[C@H](CN(C)Cc2ccc3c(c2)OCO3)[C@H](C)CN([C@H](C)CO)C(=O)c2cc(NC(=O)Nc3ccc(C(F)(F)F)cc3)ccc2O1,active
20,CC(C)CC#Cc1cnc2c(c1)C(=O)N([C@H](C)CO)C[C@@H](C)[C@@H](CN(C)C(=O)c1ccc3c(c1)OCO3)O2,inactive
21,OC1(c2ccc(Cl)c(C(F)(F)F)c2)CCN(CCCC(c2ccc(F)cc2)c2ccc(F)cc2)CC1 [listing 2 of 2 here],active
22,CN(C)c1ncnc2c1ncn2[C@H]1O[C@@H](CO)[C@@H](N)[C@@H]1O,active
